# Data taken from the supplement of paper PMC9334596.
# Several values for one entry are separate records, joined by “and”; a condition that tells them apart may be missing. Equal entries are not always repeated. Over roughly 5,300 compounds, “PER2::LUC luminescence relative to vehicle control” has its median near 0.96; the highest 2% begin near 1.3. What follows is part of a selection rich in the highest values, with near analogues and random picks from the rest.
# Test system: mPer2Luc MEF
# Experiment: PER2::LUC luminescence relative to vehicle control (fold of vehicle); higher = higher PER2::LUC reporter signal
# Conditions: 10 µM
# Procedure, shortened: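 Each value gives PER2::LUC luminescence as fold of vehicle control, measured with the ONE-Glo luciferase assay system in mouse embryonic fibroblasts carrying the mPer2Luc reporter. Cells grown in DMEM with 10% FBS at 37 °C and 5% CO2 were seeded at ~3000 per well in 384-well plates. Library compounds were added at 10 μM 48 h later, and readings were taken 24 h and 30 h after treatment.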
Compound,PER2::LUC luminescence (time after treatment 24 h),PER2::LUC luminescence (time after treatment 30 h)
COc1ccc2cc(CCC(C)=O)ccc2c1,1.75,1.7
Nc1n[n+]([O-])c2ccccc2[n+]1[O-],1.36,1.15
Cc1ncc([N+](=O)[O-])n1C,1.13,0.998
Cc1ccccc1-n1c([C@H](C)Nc2nc(N)nc3nc[nH]c23)nc2cccc(C)c2c1=O,0.801,0.66
NC1(C(=O)O)CCc2cc(C(=O)O)ccc21 (configuration not stated),0.992,0.984
COc1ccc(/C=C/C(=O)Nc2ccccc2C(=O)O)cc1OC,0.844 and 0.327,
CC(=O)O[C@H]1CC[C@]2(C)C3CC[C@@]4(C)[C@H](C5CC(C6OC6(C)C)OC5O)CC[C@]4(C)C3=CC[C@H]2C1(C)C (some centres not stated),1.14,1.08
Nc1ccc(-c2ccc3ccccc3n2)cc1,1.74,1.29
NC(=O)[C@@H]1CC[C@H](c2ccc(OCc3ccccc3F)cc2)N1,0.937,1.12
Oc1cc(O)cc(/C=C/c2ccc(O)c(O)c2)c1,1.15,1.09
Clc1ccc(Cn2c(CN3CCCC3)nc3ccccc32)cc1,1.06 and 0.848,0.924 and 0.834
CCN(CC)CCNC(=O)c1cc(S(C)(=O)=O)ccc1OC,0.984,0.88
O=c1cc(-c2ccc(O)cc2)oc2cc(O)cc(O)c12,0.595,0.545
NS(=O)(=O)C#Cc1ccccc1,1.18,0.903
CNC(=O)[C@H]1O[C@@H](n2cnc3c(N)ncnc32)[C@H](O)[C@@H]1O,1.11,1.03
O=C(O)Cc1cccc(OCCCN(Cc2cccc(C(F)(F)F)c2Cl)CC(c2ccccc2)c2ccccc2)c1,1.4,1.47
N[C@H](CCC(=O)O)C(=O)O,1.1,1.01
O=c1cc(-c2ccccc2)oc2cc(O)cc(O)c12,1.55 and 1.53,2.06 and 1.73
CC(=O)Nc1ccc(C(=O)Nc2ccccc2N)cc1,0.744,0.677
O=C1/C(=C/c2cccs2)CC/C1=C\c1cccs1,1.07,1.01
Cc1cc2sc(NC(=O)Cc3ccccc3)nc2cc1Cl,1.02,1.38

Compound,PER2::LUC luminescence (time after treatment 24 h),PER2::LUC luminescence (time after treatment 30 h)
CC1(C)O[C@@H]2C[C@H]3[C@@H]4C[C@H](F)C5=CC(=O)C=C[C@]5(C)[C@@]4(F)[C@@H](O)C[C@]3(C)[C@]2(C(=O)CO)O1,0.902,1.15
OC[C@H]1O[C@@H](n2cnc3c(Nc4ccccc4)ncnc32)[C@H](O)[C@@H]1O,1.41,1.13
COc1cc(NC(=O)c2ccccn2)ccc1Cl,1.13,1.38
CCCCN(CCCC)S(=O)(=O)c1ccc(C(=O)O)cc1,0.899,1.04
O=C(Nc1ncc([N+](=O)[O-])s1)c1ccccc1O,1.45,1.73
O=c1cccc2ccc(O)c(O)c2c1O,0.987,0.83
CC(C)c1cc(-c2n[nH]c(=O)n2-c2ccc3c(ccn3C)c2)c(O)cc1O,0.062,0.052
COc1ccc(CNc2nc(NCc3ccc(OC)cc3)c3ncn(C(C)C)c3n2)cc1,0.991,1.22
OC[C@H]1O[C@@H](O[C@@H]2OC=C[C@H]3[C@H](O)[C@@H]4O[C@]4(CO)[C@@H]23)[C@H](O)[C@@H](O)[C@@H]1O,1.04,1
CC(Oc1ccccc1)C(=O)N[C@@H]1C(=O)N2[C@@H]1SC(C)(C)[C@@H]2C(=O)O (some centres not stated),1.02,0.902
CCCCC/C=C\CCC(=O)N[C@H]1[C@H](Oc2c3cc4cc2Oc2ccc(cc2Cl)[C@@H](O[C@@H]2O[C@H](CO)[C@@H](O)[C@H](O)[C@H]2NC(C)=O)[C@@H]2NC(=O)[C@H](NC(=O)[C@@H]4NC(=O)[C@H]4NC(=O)[C@@H](Cc5ccc(c(Cl)c5)O3)NC(=O)[C@H](N)c3ccc(O)c(c3)Oc3cc(O)cc4c3)c3ccc(O)c(c3)-c3c(O[C@H]4O[C@H](CO)[C@@H](O)[C@H](O)[C@@H]4O)cc(O)cc3[C@@H](C(=O)O)NC2=O)O[C@H](CO)[C@@H](O)[C@@H]1O,0.886,0.953
CC(=O)Nc1ccc(NC(=S)NC(=O)c2ccc(C(C)(C)C)cc2)cc1,0.812,0.973
COc1ccc2c(c1)C[C@H](C(=O)Nc1ccc(-c3cn[nH]c3)cc1OCCN(C)C)CO2,0.472,0.452
C[C@@]1(F)[C@H](O)[C@@H](CO)O[C@H]1n1ccc(=O)[nH]c1=O,0.965,0.937
CC1=CC(=O)CC(C)(C)C1(O)/C=C/C(C)=C\C(=O)O (racemic),1.01,1.02
Cc1cccc(/C=C/c2ccccc2)n1,1.35,1.16
CC(=O)Oc1ccc(O)cc1,0.907,1.01
O=C(O)c1cc(=O)c2c(Cl)cc(Cl)cc2[nH]1,1.04,1
COc1ccc(CNC(=O)Nc2ncc([N+](=O)[O-])s2)cc1,1.35,1.27
Cc1cccn2c(=O)c(C=C(C#N)c3nc4ccccc4s3)c(Oc3ccc(F)cc3)nc12,0.941,0.942
CCOC(=O)c1sc(NC(=O)[C@H](C(C)C)n2c(=O)[nH]c3ccccc3c2=O)nc1C,1.02,0.987

Compound,PER2::LUC luminescence (time after treatment 24 h),PER2::LUC luminescence (time after treatment 30 h)
CNC(=S)NCCSCc1[nH]cnc1C,1.06,1.06
C/C1=C/CCC(C)(O)/C=C\C(C(C)C)C(OC(=O)c2ccc(O)cc2)C1 (configuration not stated),1.06,1.07
O=C(O)[C@@]1(CCCCCCOc2ccc(Cl)cc2)CO1,0.936,1.01
O=C(O)/C(=C\c1c(C(=O)O)[nH]c2cc(Cl)cc(Cl)c12)c1ccccc1,1.4,1.34
N[C@H](C(=O)O)c1ccc(O)c(C(=O)O)c1,1.02,0.987
CC(C)C[C@H](N)C(=O)N[C@H](C(=O)N[C@H](C(=O)N[C@@H](Cc1ccc(O)cc1)C(=O)N1CCC[C@H]1C(=O)N[C@@H](Cc1c[nH]c2ccccc12)C(=O)N[C@H](C(=O)N[C@@H](CCC(N)=O)C(=O)N[C@@H](CCCN=C(N)N)C(=O)O)[C@@H](C)O)C(C)C)C(C)C,0.942,0.916
Cc1cnc(-c2cnc(NCCNc3ccc(C#N)cn3)nc2-c2ccc(Cl)cc2Cl)[nH]1,1.56,1.06
CN(C)c1ccc2c(c1)OC(N)=C(C#N)C2c1cccc(C(F)(F)F)c1 (configuration not stated),1.04,1
O=c1c(-c2ccc(O)cc2)coc2cc(O)cc(O)c12,1.07,1.06
CCOC(=O)c1ccc(N(C)c2csc(-c3ccccc3)n2)cc1,1.19,1.58
COc1cc(NC(=O)c2ccc(-c3ccc(Cl)cc3)o2)cc(OC)c1,0.947,1.04
CCCCCCCC(=O)CCc1ccc(O)c(OC)c1,1.04,0.901
CCCN(CCc1cccs1)C1CCc2c(O)cccc2C1 (racemic),0.965,0.906
CCCCC(CC)COC(=O)c1ccccc1O (configuration not stated),1.07,1.63
CN(NC(=O)CC(=O)NN(C)C(=S)c1ccccc1)C(=S)c1ccccc1,1.68,1.1
c1nc(CC2CCNCC2)c[nH]1,0.32,0.4
CO[C@H]1[C@H](OC(=O)c2ccc(C)[nH]2)[C@H](O)[C@@H](Oc2ccc3c(O)c(NC(=O)c4c[nH]c(C(=O)Nc5c(O)c6ccc(O[C@H]7OC(C)(C)[C@@H](OC)[C@H](OC(=O)c8ccc(C)[nH]8)[C@@H]7O)c(C)c6oc5=O)c4C)c(=O)oc3c2C)OC1(C)C,1.1,1.13
"NC1CCN(O)C1=O (single isomer, unassigned; (+))",0.99,0.883
CC1(C)S[C@@H]2[C@H](NC(=O)[C@H](N)c3ccccc3)C(=O)N2[C@H]1C(=O)O,1.04 and 0.885,0.911 and 0.808
COc1cc(/C=C/C(=O)c2ccc(O)cc2O)ccc1O,1.02,1.04
COc1cc(C(=O)O[C@H]2C[C@@H]3CC[C@]2(C)C3(C)C)ccc1O,1.15,1.19

Compound,PER2::LUC luminescence (time after treatment 24 h),PER2::LUC luminescence (time after treatment 30 h)
COc1ccc(-c2cc(=O)c3c(OC)c(OC)c(OC)c(OC)c3o2)cc1OC,0.626,0.784
NS(=O)(=O)c1ccc(C(=O)O)cc1,0.746,1.06
CC1(C)C2CCC1(C(=O)O)C(=O)C2 (configuration not stated),0.998,0.954
N=C(N)c1ccc(N)cc1,0.971,1.01
COc1ccc(-c2cc(=O)c3ccc(O)cc3o2)cc1,1.19,1.23
Cc1onc(-c2ccccc2)c1C(=O)N1CCN(c2ccc([N+](=O)[O-])cc2Cl)CC1,0.896,1.04
CC(=O)OC[C@@]1(O)C[C@@]23CC[C@@H]4c5ccoc5C=C[C@@]4(C)[C@@H]2CC[C@@H]1C3,1.02,0.958
O=[N+]([O-])c1cn(CCN2CCOCC2)cn1,0.977,0.974
Cn1c2ncnc-2c(O)n(C)c1=O,1.14,1.18
CCCCC/C=C\C[C@@H](O)/C=C/c1cccc(C[C@@H](O)CCCCO)n1,1.07,0.841
C/C1=C\CC(C)(C)/C=C/C(=O)/C(C)=C/CC1,1.08,1.06
CC(C)COC(=O)c1ccc(N)cc1,1.34,1.43
COc1ccc2nc(/C=C/c3cccc([N+](=O)[O-])c3)n(-c3ccc(C(=O)O)cc3)c(=O)c2c1,1.05,1.01
CCCCCCCC/C=C/CCCCCCCCOP(=O)([O-])OCC[N+](C)(C)C,1.02,0.935
NCCc1c[nH]cn1,0.832 and 0.572,0.983 and 0.838
CC(COc1ccc(/C=C/c2ccccc2)cc1)[N+](C)(C)C (configuration not stated),0.936,1.02
O=C1c2ccccc2C(=O)C1c1ccc(Br)cc1,0.477,0.974
COc1cc2nccc(Oc3ccc(NC(=O)Nc4ccc(F)cc4F)c(F)c3)c2cc1OC,0.785,0.689
CC(=O)Nc1ncc([N+](=O)[O-])s1,1.33 and 1.09,0.865 and 1.09
O=C(/C=C/c1ccccc1)c1ccc(O[C@@H]2O[C@H](CO)[C@@H](O)[C@H](O)[C@H]2O)cc1O,1.21,1.27
CC(C(=O)O)c1ccc(CC2CCCC2=O)cc1 (configuration not stated),0.779 and 1.02,1.36 and 1.08
